Screens deposited in PubChem BioAssay by Sanford-Burnham Center for Chemical Genomics.
Only a selection was taken, and hits are over-represented in it overall.
VHR inh color = VHR1 phosphatase inhibitors, primary screen, biochemical, colorimetric, HTS | recombinant VHR phosphatase, colorimetric substrate read-out | inhibition, % at 20 µM | 50,000 tested, 0.7% active | AID 1992, 2009; in the data active = inhibition above about 60%
Target sequence (P51452 whole entry, looked up): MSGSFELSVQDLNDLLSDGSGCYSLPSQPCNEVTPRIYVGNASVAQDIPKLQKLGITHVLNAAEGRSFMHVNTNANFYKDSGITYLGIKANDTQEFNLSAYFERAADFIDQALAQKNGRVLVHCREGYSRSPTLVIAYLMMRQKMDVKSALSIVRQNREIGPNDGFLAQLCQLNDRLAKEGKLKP
An asterisk follows results filed as active.

SMILES	VHR inh color
COc1ccc(C2CC(=O)C3=C(C2)Nc2ccccc2NC3c2cc3c(cc2Cl)OCO3)cc1 (centres undefined)	-16.9
CCCC(=O)Nc1cc(OC)ccc1OC	-23.4
COc1ccc(CSc2nc3ccc(Br)cc3c(=O)n2-c2ccccc2)cc1	-0.4
O=C(Nc1cccc2ccccc12)C1C2CCC3C(CCC21)C3(Cl)Cl (centres undefined)	-13.6
N#CCCn1cc(/C=C2/NC(=S)N(c3ccc(-c4ccccc4)cc3)C2=O)c(-c2ccccc2)n1	41.3
CC1=C(C(=O)Nc2ccc(C)cc2)C(c2ccc3c4c(cccc24)CC3)NC(=S)N1 (centres undefined)	-0.7
Cc1ccc(/C=C2\C(=O)NC(=S)N(c3ccc(Br)cc3C)C2=O)o1	82.2*
Cc1ccc2nc(NC(=O)c3cccc(Br)c3)sc2c1	-20.3
CC(C)c1ccc(N2C(=O)NC(=O)/C(=C/c3ccc(Br)o3)C2=O)cc1	81.6*
C=CCOc1ccc(/C=C2\C(=O)NC(=O)N(c3ccc(F)cc3)C2=O)cc1OC	6.9
CC(=O)c1cccc(NC(=O)c2nn3c(C(F)(F)F)cc(-c4cccs4)nc3c2Cl)c1	-34.9
COc1ccccc1C1NC(=O)c2sc(=S)n(-c3ccccc3)c2N1 (centres undefined)	-19.8
CCN1CCN(C(=O)c2ccc(F)cc2)CC1	2.2
COC(=O)c1c(-c2ccc(OC)cc2)csc1N	30.2
CN1C(=O)/C(=C\c2ccc(Sc3ccc(Cl)cc3)o2)SC1=S	62.1*
NC(=O)c1c(NC(=O)COc2ccccc2)sc2c1CCCCC2	-20.4
COc1ccccc1N1C(=O)C(=Cc2cccn2C)C(=O)NC1=S	76.6*
CCOC(=O)c1c(-c2ccc(C(C)C)cc2)csc1N	14.8
N#Cc1c(C(F)(F)F)cc(-c2cccs2)nc1SCC(=O)Nc1ccc(S(N)(=O)=O)cc1	29.1
CCC(=O)N1c2ccccc2NC2=C(C(=O)CC(c3ccccc3)C2)C1c1ccc(F)cc1 (centres undefined)	113.1*
COc1ccccc1C1Nc2ccc(C(=O)c3ccccc3)cc2NC2=C1C(=O)CCC2 (centres undefined)	-5.6
Cc1c(NC(=O)CCCN2C(=O)/C(=C/c3ccccc3)SC2=S)c(=O)n(-c2ccccc2)n1C	-14.6
O=C1CC(c2ccccc2)CC2=C1C(c1ccc(F)c(F)c1)Nc1ccccc1N2 (centres undefined)	104.3*
O=C1N=c2ccc(Cl)cc2=C1c1sc(=S)n(Cc2ccco2)c1O	67.7*
Cc1ccc(Nc2cc(N3CCOCC3)c(N)c3c2C(=O)c2ccccc2C3=O)cc1	-28.8
SMILES	VHR inh color
COc1ccc(C2CC(=O)C3=C(C2)Nc2ccccc2NC3c2ccc(-c3ccccc3)cc2)cc1OC (centres undefined)	-15.5
O=C1NC(=O)N(c2cccc(Br)c2)C(=O)/C1=C/c1ccc(Oc2ccc([N+](=O)[O-])cn2)cc1	-12.1
CC1CCc2c(sc(NC(=O)c3cccc(C(=O)O)c3)c2C(N)=O)C1 (centres undefined)	78.1*
Cc1cc(/C=C2\C(=O)NC(=S)N(c3ccc(Cl)cc3)C2=O)c(C)n1C	4.8
COc1ccc(Br)cc1C(=O)Nc1cc2nn(-c3ccc(C)cc3)nc2cc1C	3.0
C(=N\n1cnnc1)/c1ccc(OCCOc2ccccc2)cc1	-20.4
Cc1cc(Br)ccc1N1C(=O)/C(=C/c2cc(C)n(C)c2C)C(=O)NC1=S	24.3
O=C(Nc1ccccc1Cl)c1ccc(Br)o1	8.3
O=C1NC(=S)N(c2cccc(Cl)c2)C(=O)/C1=C/c1ccc(Cl)cc1	17.3
CCOc1ccc(N2C(=O)NC(=O)/C(=C\c3ccc(I)o3)C2=O)cc1	20.5
CC(=O)NC1=NC(=O)/C(=C/c2ccc(C)cc2)S1	-1.8
COc1ccc(C2C3=C(CC(c4ccccc4)CC3=O)Nc3ccccc3N2C(=O)C(C)C)cc1OC (centres undefined)	99.1*
CC1CCCC(C)N1CC(O)COc1ccccc1C(C)(C)C (centres undefined)	6.2
COc1ccc(S(=O)(=O)N2CCN(C3CCC(c4ccccc4)CC3)CC2)cc1 (centres undefined)	28.3
CC1=C(C(=O)OCc2ccccc2)C(c2ccccc2OC(C)C)CC(=O)N1 (centres undefined)	0.2
COc1ccc(C2CC(=O)C3=C(C2)Nc2ccccc2NC3c2ccccc2Cl)cc1 (centres undefined)	2.1
Cc1ccc(C)n1-c1ccc(C(=O)O)c(Cl)c1	46.6
COc1ccc(C2CC(=O)C3=C(C2)Nc2ccccc2NC3c2ccc(OC)c(OC)c2)cc1 (centres undefined)	7.0
Cc1ccc(OCC(=O)NCc2ccc3c(c2)OCO3)c(C)c1	-20.0
CCOc1ccc(N2C(=O)/C(=C/c3ccc(C)o3)C(=O)NC2=S)cc1	23.2
Cc1ccc2c(c1)NC(c1ccc3c(c1)OCO3)C1=C(CC(c3ccccc3)CC1=O)N2 (centres undefined)	117.5*
O=C1NC(=S)N/C1=C\c1ccc(-c2cc([N+](=O)[O-])ccc2Br)o1	-14.4
COc1ccc(C2CC(=O)C3=C(C2)Nc2ccccc2NC3c2ccc(F)c(Br)c2)cc1 (centres undefined)	115.9*
O=C(Nc1cccc(Br)c1)C1C2CCC3C(CCC21)C3(Cl)Cl (centres undefined)	-1.8
O=C(COc1ccc2ccccc2c1)Nc1ccc(Cl)c(Cl)c1	20.1
SMILES	VHR inh color
S=c1oc(-c2ccccc2Cl)nn1CNc1ccccc1Cl	0.2
CN(C)c1ccc(/C=N/S(=O)(=O)CCc2ccccc2)cc1	-2.7
CCOc1ccc(NC(=O)CN(c2ccccc2CC)S(C)(=O)=O)cc1	-17.5
C=CCN1C(=O)/C(=C\c2ccc(-c3ccc(OC)cc3[N+](=O)[O-])o2)C(=O)NC1=S	6.2
COc1ccc(OCC(=O)Nc2sc3c(c2C(N)=O)CCCC3)cc1	-19.9
Cc1ccc(C=C2C(=O)N(C)C(=S)N(c3ccccc3)C2=O)s1	-5.6
COc1ccc(/C=C2\C(=O)NC(=S)N(c3ccc(Br)cc3C)C2=O)cc1OC	98.2
CCC(=O)N1c2ccccc2NC2=C(C(=O)CC(c3ccccc3)C2)C1c1ccc(OC)cc1 (centres undefined)	102.6*
COc1ccc(C2CC(=O)C3=C(C2)Nc2ccccc2NC3c2ccncc2)cc1OC (centres undefined)	6.8
COC1=C(C(C)(C)C)C(=O)C(=O)C(C(C)(C)C)=C1OC	-3.9
Cc1cccc(NC(=S)NC(=O)/C=C/c2ccccc2)c1	-7.9
COc1ccc(CNC(=O)CSCc2cccc(Br)c2)cc1	-2.5
Cc1ccc(C(=O)Oc2ccc(NS(=O)(=O)c3cc(C)ccc3C)cc2)cc1	-9.9
Nc1cccc(C2=Nc3cccc4cccc(c34)N2)c1	85.0*
N#CC(C#N)=Cc1ccc(-c2ccc(S(N)(=O)=O)cc2)o1	8.7
CCOC(=O)c1c(NC(=O)Oc2ccccc2)sc2c1CCC(C)C2 (centres undefined)	-7.1
N#C/C(=C\c1ccc(-c2ccccc2[N+](=O)[O-])o1)c1nn(-c2ccccc2)c(N)c1C#N	-50.2
O=C(Nc1ccc(NC(=O)c2ccc(-c3ccc(Cl)cc3Cl)o2)cc1)c1ccccc1	-12.8
COc1ccc(C2c3cc(OC)c(OC)cc3CC(=O)N2c2ccc(OC)cc2)cc1 (centres undefined)	6.4
CC(=O)Nc1ccc(-c2nc(-c3ccccc3)c(-c3ccc(Br)cc3)[nH]2)cc1	-4.0
O=C1NC(=S)N(c2ccccc2)C(=O)/C1=C/c1cc(Cl)cc(Cl)c1O	17.6
CCOc1cccc(/C=C2/SC(=S)NC2=O)c1O	-0.6
CC1=C(C(=O)OC2CCCC2)C(c2ccc(-c3ccccc3)cc2)C2=C(CCCC2=O)N1 (centres undefined)	-0.6
Cc1ccc(C)n1-c1ccc(C(=O)O)c(O)c1	97.3*
Cc1ccc(NCC(=O)N/N=C\C=C\c2ccco2)cc1	3.7
CC(=O)NC1=NC(=O)/C(=C\c2ccc(-c3ccc(Cl)c(C(=O)O)c3)o2)S1	5.5
COc1ccccc1N1C(=O)NC(=O)/C(=C\c2cc3ccccc3n2C)C1=O	36.2
O=C1NC(=S)N(c2ccc(Cl)cc2)C(=O)/C1=C/C=C/c1ccccc1	51.9
CC1(C)C(C(=O)Nc2cccc3ccccc23)C1(C)C	-8.6
COc1ccc(C(=O)Nc2cc(Cl)ccc2C)cc1OC	1.8
